Source: PubChem BioAssay (NCATS)
For part of these data: Measured potencies and affinities stand elsewhere. The source made the active and inactive calls.

How the values were obtained:
[1] = Ebola virus entry assay, green fluorescence channel
[2] = Ebola virus entry assay, blue channel fluorescence
[3] = Ebola virus entry assay, green fluorescence channel; remark: listed apart in the source
[4] = Ebola virus entry assay, ratio channel readout
[5] = Ebola virus entry assay, blue channel fluorescence; remark: listed apart in the source
[6] = Ebola virus entry assay, ratio channel
[7] = Ebola virus entry assay, green channel fluorescence
[8] = Ebola virus entry assay, blue channel fluorescence; remark: listed apart in the source
[9] = Ebola virus entry assay, reporter ratio channel; AC50: Channel type: primary unless noted; outcome: Channel type: primary unless noted
[10] = Ebola virus entry assay, blue channel (ratio component)
[11] = Ebola virus entry reporter assay, green channel fluorescence
[12] = Ebola virus entry cell assay, ratio channel

Measured: efficacy
Wherever efficacy is given: 0% is about no effect.

COc1cc(C(=O)NCc2ccc(OCCN(C)C)cc2)cc(OC)c1OC
inactive: [1] 33.3% | [2] | [3] | [4] | [5] | [6] | [7] | [8] | [9] | [10] | [11] | [12]

CCCc1cc(=O)[nH]c(=S)[nH]1
inactive: [1] 10.6% | [2] | [3] | [4] | [5] | [6] | [7] | [8] | [9] | [10] | [11] | [12]

NCCC(O)(P(=O)(O)O)P(=O)(O)O
inactive: [1] -9.39% | [2] | [3] | [4] | [5] | [6] | [7] | [8] | [9] | [10] | [11] | [12]

O=NN(CCCl)C(=O)NC1CCCCC1
inactive: [1] -12.9% | [2] | [3] | [4] | [5] | [6] | [7] | [8] | [9] | [10] | [11] | [12]

C[C@@H]1C[C@H]2[C@@H]3CCC4=CC(=O)C=C[C@]4(C)[C@@]3(F)[C@@H](O)C[C@]2(C)[C@@]1(O)C(=O)CO
inactive: [1] -13.7% | [2] | [3] | [4] | [5] | [6] | [7] | [8] | [9] | [10] | [11] | [12]

NS(=O)(=O)c1cc2c(cc1C(F)(F)F)NCNS2(=O)=O
inactive: [1] -34.5% | [2] | [3] | [4] | [5] | [6] | [7] | [8] | [9] | [10] | [11] | [12]

CN/C(=C\[N+](=O)[O-])NCCSCc1ccc(CN(C)C)o1
inactive: [1] -12.5% | [2] | [3] | [4] | [5] | [6] | [7] | [8] | [9] | [10] | [11] | [12]

CCN(C)C(=O)Oc1cccc([C@H](C)N(C)C)c1
inactive: [1] 11.7% | [2] | [3] | [4] | [5] | [6] | [7] | [8] | [9] | [10] | [11] | [12]

Cn1c(=O)c2c(ncn2CC(O)CO)n(C)c1=O (stereo not given)
inactive: [1] -15% | [2] | [3] | [4] | [5] | [6] | [7] | [8] | [9] | [10] | [11] | [12]

CCN(CC)CCNC(=O)c1cc(Cl)c(N)cc1OC
inactive: [1] -12.5% | [2] | [3] | [4] | [5] | [6] | [7] | [8] | [9] | [10] | [11] | [12]

N[C@@H](C(=O)N[C@@H]1C(=O)N2C(C(=O)O)=C(Cl)CS[C@H]12)c1ccccc1
inactive: [1] 26% | [2] | [3] | [4] | [5] | [6] | [7] | [8] | [9] | [10] | [11] | [12]

Cn1cnc([N+](=O)[O-])c1Sc1ncnc2nc[nH]c12
inactive: [1] 14.5% | [2] | [3] | [4] | [5] | [6] | [7] | [8] | [9] | [10] | [11] | [12]

CC(=O)N[C@@H](CS)C(=O)O
inactive: [1] -17.9% | [2] | [3] | [4] | [5] | [6] | [7] | [8] | [9] | [10] | [11] | [12]

CO[C@@]12[C@H](COC(N)=O)C3=C(C(=O)C(C)=C(N)C3=O)N1C[C@@H]1N[C@@H]12
inactive: [1] 19.7% | [2] | [3] | [4] | [5] | [6] | [7] | [8] | [9] | [10] | [11] | [12]

O=C(OC1C[C@H]2CC[C@@H](C1)[N+]21CCCC1)C(O)(c1ccccc1)c1ccccc1 (stereo not given in full)
inactive: [1] 12.9% | [2] | [3] | [4] | [5] | [6] | [7] | [8] | [9] | [10] | [11] | [12]

Nc1nnc(-c2cccc(Cl)c2Cl)c(N)n1
inactive: [1] -18.2% | [2] | [3] | [4] | [5] | [6] | [7] | [8] | [9] | [10] | [11] | [12]

CC[N+](C)(C)c1cccc(O)c1
inactive: [1] -13.4% | [2] | [3] | [4] | [5] | [6] | [7] | [8] | [9] | [10] | [11] | [12]

CC(C)(C)NC(=O)[C@@H]1CN(Cc2cccnc2)CCN1C[C@@H](O)C[C@@H](Cc1ccccc1)C(=O)N[C@H]1c2ccccc2C[C@H]1O
inactive: [1] -17.5% | [2] | [3] | [4] | [5] | [6] | [7] | [8] | [9] | [10] | [11] | [12]

CCCCNc1ccc(C(=O)OCCOCCOCCOCCOCCOCCOCCOCCOCCOC)cc1
inactive: [1] 14% | [2] | [3] | [4] | [5] | [6] | [7] | [8] | [9] | [10] | [11] | [12]

O=P(O)(O)C(O)(Cc1cccnc1)P(=O)(O)O
inactive: [1] -17.5% | [2] | [3] | [4] | [5] | [6] | [7] | [8] | [9] | [10] | [11] | [12]

CCOc1ccccc1OCCN[C@H](C)Cc1ccc(OC)c(S(N)(=O)=O)c1
inactive: [1] -10.5% | [2] | [3] | [4] | [5] | [6] | [7] | [8] | [9] | [10] | [11] | [12]

O=C(O)CCNC(=O)c1ccc(N=Nc2ccc(O)c(C(=O)O)c2)cc1
inactive: [1] -11.9% | [2] | [3] | [4] | [5] | [6] | [7] | [8] | [9] | [10] | [11] | [12]

OC(Cn1cncn1)(Cn1cncn1)c1ccc(F)cc1F
inactive: [1] -11.5% | [2] | [3] | [4] | [5] | [6] | [7] | [8] | [9] | [10] | [11] | [12]

CC(C)Nc1cccnc1N1CCN(C(=O)c2cc3cc(NS(C)(=O)=O)ccc3[nH]2)CC1
inactive: [1] -26% | [2] | [3] | [4] | [5] | [6] | [7] | [8] | [9] | [10] | [11] | [12]

Cc1[nH]c(=O)c(C#N)cc1-c1ccncc1
inactive: [1] -19.3% | [2] | [3] | [4] | [5] | [6] | [7] | [8] | [9] | [10] | [11] | [12]

CCCC(=O)Nc1ccc(OCC(O)CNC(C)C)c(C(C)=O)c1 (stereo not given)
inactive: [1] 8.06% | [2] | [3] | [4] | [5] | [6] | [7] | [8] | [9] | [10] | [11] | [12]

O=NN(CCCl)C(=O)NCCCl
inactive: [1] -15% | [2] | [3] | [4] | [5] | [6] | [7] | [8] | [9] | [10] | [11] | [12]

CCCCN1C[C@H](O)[C@@H](O)[C@H](O)[C@H]1CO
inactive: [1] 19.9% | [2] | [3] | [4] | [5] | [6] | [7] | [8] | [9] | [10] | [11] | [12]

Cc1cccc(Nc2ccccc2C(=O)O)c1C
inactive: [1] 32.2% | [2] | [3] | [4] | [5] | [6] | [7] | [8] | [9] | [10] | [11] | [12]

CNCCc1ccccn1
inactive: [1] -10.7% | [2] | [3] | [4] | [5] | [6] | [7] | [8] | [9] | [10] | [11] | [12]

CCCCNC(=O)NS(=O)(=O)c1ccc(C)cc1
inactive: [1] -19.2% | [2] | [3] | [4] | [5] | [6] | [7] | [8] | [9] | [10] | [11] | [12]

CCC1(c2ccccc2)C(=O)NCNC1=O
inactive: [1] -13.6% | [2] | [3] | [4] | [5] | [6] | [7] | [8] | [9] | [10] | [11] | [12]

CS(=O)(=O)OCCCCOS(C)(=O)=O
inactive: [1] 19.1% | [2] | [3] | [4] | [5] | [6] | [7] | [8] | [9] | [10] | [11] | [12]

Cc1onc(-c2c(Cl)cccc2Cl)c1C(=O)N[C@@H]1C(=O)N2[C@@H]1SC(C)(C)[C@@H]2C(=O)O
inactive: [1] 26.4% | [2] | [3] | [4] | [5] | [6] | [7] | [8] | [9] | [10] | [11] | [12]

COc1ccccc1OCC(O)CN1CCN(CC(=O)Nc2c(C)cccc2C)CC1 (stereo not given)
inactive: [1] 29.5% | [2] | [3] | [4] | [5] | [6] | [7] | [8] | [9] | [10] | [11] | [12]
